Active and inactive are the calls of the source. How the source made its calls: active means hit-call score of the fitted dose curve at least 0.9, where 1 is the maximum; inactive means score below 0.9.

The nature of assay [1]: BSK_hDFCGF_SRB: Viability Assessment in the BioMAP Diversity Plus: hDFCGF Assay (AID 2283061).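 Further: cells exposed to compound for 24 h before the read.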 The conditions noted are these: primary human foreskin fibroblasts. In outline:
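Human foreskin primary fibroblasts were treated with compound and assessed 24 h after dosing. Total protein was measured by sulforhodamine B staining (0.1% SRB after 10% TCA fixation, 560 nm read) as a cytotoxicity marker, with bidirectional fitting against DMSO baseline.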

Read-out in assay [2]: TIMP metallopeptidase inhibitor 1 (TIMP1), TIMP1 (gene 7076)
In words: BSK_hDFCGF_TIMP1: BioMAP Diversity Plus: hDFCGF Assay for TIMP metallopeptidase inhibitor 1 (TIMP1) Biomarker Activity (AID 2283062). The conditions noted are these: primary human foreskin fibroblasts; actives raise or lower the signal. In outline:
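Primary human foreskin fibroblasts in the hDFCGF system were dosed with compound for 24 h, then TIMP-1 was measured by ELISA. Activity was fitted bidirectionally relative to DMSO control; parallel SRB staining assessed cytotoxicity.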

Read-out in assay [3]: Monokine induced gamma interferon (MIG), CXCL9 (gene 4283)
As to the kind of experiment: BSK_hDFCGF_MIG: BioMAP Diversity Plus: hDFCGF Assay for Monokine induced gamma interferon (MIG) Biomarker Activity (AID 2283063). The conditions noted are these: primary human foreskin fibroblasts; actives raise or lower the signal. In outline: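 ELISA read-out of MIG from primary human dermal fibroblasts 24 h post-dosing. Gain or loss of signal fitted bidirectionally, DMSO as baseline.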

Read-out in assay [4]: Matrix Metallopeptidase 1 (MMP1), MMP1 (gene 4312)
In words: BSK_hDFCGF_MMP1: BioMAP Diversity Plus: hDFCGF Assay for Matrix Metallopeptidase 1 (MMP1) Biomarker Activity (AID 2283064). As to conditions: primary human foreskin fibroblasts; actives raise or lower the signal. In outline:
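hDFCGF primary fibroblasts (human foreskin); chemical added; 24 h; MMP1 by ELISA; bidirectional fit vs DMSO.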

Read-out in assay [5]: Plasminogen activator inhibitor-1 (PAI1), SERPINE1 (gene 5054)
As to the kind of experiment: BSK_hDFCGF_PAI1: BioMAP Diversity Plus: hDFCGF Assay for Plasminogen activator inhibitor-1 (PAI1) Biomarker Activity (AID 2283066). As to conditions: primary human foreskin fibroblasts; actives raise or lower the signal. The gist of the method:
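Primary dermal fibroblasts (human foreskin), hDFCGF system; compound 24 h; PAI-1 by ELISA; bidirectional fit vs DMSO control.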

Read-out in assay [6]: Intercellular Adhesion Molecule 1 (ICAM1), ICAM1 (gene 3383)
In words: BSK_KF3CT_ICAM1: BioMAP Diversity Plus: KF3CT Assay for Intercellular Adhesion Molecule 1 (ICAM1) Biomarker Activity (AID 2283067). As to conditions: primary human keratinocytes with fibroblasts; actives raise or lower the signal. The gist of the method:
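Human keratinocyte plus foreskin fibroblast primary co-culture was exposed to chemical for 24 h. ICAM-1 was then quantified by ELISA, and the data were fit bidirectionally against DMSO as the negative control and baseline.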

Read-out in assay [7]: Interferon-gamma inducible Protein 10 (IP10), CXCL10 (gene 3627)
As to the kind of experiment: BSK_KF3CT_IP10: BioMAP Diversity Plus: KF3CT Assay for Interferon-gamma inducible Protein 10 (IP10) Biomarker Activity (AID 2283068). The conditions noted are these: primary human keratinocytes with fibroblasts; actives raise or lower the signal. The gist of the method:
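Human keratinocyte plus foreskin fibroblast primary co-culture exposed to test chemical for 24 h; IP-10 measured by ELISA. Concentration-response fitted bidirectionally against DMSO control as baseline.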

A short description of assay [8]: BSK_KF3CT_SRB: Viability Assessment in the BioMAP Diversity Plus: KF3CT Assay (AID 2283069).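 Further: fitted for both signal gain and loss against DMSO baseline.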 As to conditions: primary human keratinocytes with fibroblasts. The gist of the method:
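Keratinocytes co-cultured with foreskin fibroblasts (human primary); chemical added, 24 h; fix 10% TCA, stain 0.1% SRB, A560. Bidirectional fit vs DMSO.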

Read-out in assay [9]: Interleukin-1 alpha (IL1a), IL1A (gene 3552)
As to the kind of experiment: BSK_KF3CT_IL1a: BioMAP Diversity Plus: KF3CT Assay for Interleukin-1 alpha (IL1a) Biomarker Activity (AID 2283070). The conditions noted are these: primary human keratinocytes with fibroblasts; actives raise or lower the signal. The gist of the method: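 Chemicals were dosed onto co-cultured human keratinocytes and foreskin fibroblasts, IL-1a was quantified by ELISA at 24 h, and activity was fitted in both directions relative to DMSO controls.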

Read-out in assay [10]: TIMP metallopeptidase inhibitor 2 (TIMP2), TIMP2 (gene 7077)
As to the kind of experiment: BSK_KF3CT_TIMP2: BioMAP Diversity Plus: KF3CT Assay for TIMP metallopeptidase inhibitor 2 (TIMP2) Biomarker Activity (AID 2283071). The conditions noted are these: primary human keratinocytes with fibroblasts; actives raise or lower the signal. The gist of the method:
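Cells: human keratinocytes co-cultured with foreskin fibroblasts. Treat with chemical, 24 h. Measure TIMP-2 by ELISA; fit curves bidirectionally vs DMSO baseline.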

Read-out in assay [11]: Transforming growth factor beta 1 (TGFb1), TGFB1 (gene 7040)
As to the kind of experiment: BSK_KF3CT_TGFb1: BioMAP Diversity Plus: KF3CT Assay for Transforming growth factor beta 1 (TGFb1) Biomarker Activity (AID 2283072). As to conditions: primary human keratinocytes with fibroblasts; actives raise or lower the signal. In outline: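 Primary human skin cells (keratinocytes, foreskin fibroblasts) were co-cultured, exposed to test chemical and sampled at 24 h. TGF-b1 levels were measured by ELISA and fitted bidirectionally relative to DMSO.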

Read-out in assay [12]: C-C motif chemokine 2 (Homo sapiens) (UniProt P13500)
In words: BSK_KF3CT_MCP1: BioMAP Diversity Plus: KF3CT Assay for Monocyte Chemoattractant Protein 1 (MCP1/CCL2) Biomarker Activity (AID 2283073). As to conditions: primary human keratinocytes with fibroblasts; actives raise or lower the signal. The gist of the method:
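Human keratinocyte plus foreskin fibroblast primary co-culture exposed to chemical for 24 h. MCP-1 levels measured by ELISA. Bidirectional curve fitting relative to DMSO negative control as baseline.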

Read-out in assay [13]: Matrix Metallopeptidase 9 (MMP9), MMP9 (gene 4318)
In words: BSK_KF3CT_MMP9: BioMAP Diversity Plus: KF3CT Assay for Matrix Metallopeptidase 9 (MMP9) Biomarker Activity (AID 2283074).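 On AC50: MMP9 protein level quantified by ELISA in the co-culture.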 As to conditions: primary human keratinocytes with fibroblasts; actives raise or lower the signal. In outline:
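Human keratinocyte/foreskin fibroblast co-culture; compound added; 24 h; MMP-9 by ELISA; bidirectional fit vs DMSO baseline.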

Read-out in assay [14]: urokinase plasminogen activator (uPA), PLAU (gene 5328)
In words: BSK_KF3CT_uPA: BioMAP Diversity Plus: KF3CT Assay for urokinase plasminogen activator (uPA) Biomarker Activity (AID 2283075). The conditions noted are these: primary human keratinocytes with fibroblasts; actives raise or lower the signal. The gist of the method:
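ELISA readout of uPA, analyzed for signal gain or loss relative to DMSO, from a human primary keratinocyte–foreskin fibroblast co-culture measured 24 h after chemical treatment.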

Read-out in another assay: CD40, CD40 (gene 958)
As to the kind of experiment: BSK_LPS_CD40: BioMAP Diversity Plus: LPS Assay for CD40 Biomarker Activity (AID 2283076). The conditions noted are these: primary human HUVEC with PBMC; actives raise or lower the signal. In outline: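 Primary human umbilical vein endothelial cells co-cultured with peripheral blood mononuclear cells, LPS-stimulated, were dosed with chemical and read 24 h later. CD40 levels were measured by ELISA and fitted bidirectionally against DMSO as negative control and baseline.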

Read-out in assay [15]: E-selectin (Homo sapiens) (UniProt P16581)
As to the kind of experiment: BSK_LPS_Eselectin: BioMAP Diversity Plus: LPS Assay for Eselectin Biomarker Activity (AID 2283077). As to conditions: primary human HUVEC with PBMC; actives raise or lower the signal. The gist of the method:
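Human umbilical vein endothelial cells co-cultured with peripheral blood mononuclear cells under LPS stimulation; E-selectin measured by ELISA 24 h after chemical dosing. Activity fitted bidirectionally against DMSO as negative control and baseline.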

Read-out in assay [16]: Interleukin-8 (IL8), CXCL8 (gene 3576)
In words: BSK_LPS_IL8: BioMAP Diversity Plus: LPS Assay for Interleukin-8 (IL8) Biomarker Activity (AID 2283078). The conditions noted are these: primary human HUVEC with PBMC; actives raise or lower the signal. In outline: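 Human umbilical vein endothelial cells co-cultured with PBMC were stimulated with LPS; IL-8 levels were measured by ELISA 24 h after chemical dosing. Activity was fitted bidirectionally against DMSO as negative control and baseline.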

A short description of assay [17]: BSK_LPS_SRB: Viability Assessment in the BioMAP Diversity Plus: LPS Assay (AID 2283079).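 Further: total protein by sulforhodamine B absorbance as a cytotoxicity measure; measured one day after compound addition; fitted in both directions against DMSO so loss or gain of signal counts.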 As to conditions: primary human HUVEC with PBMC. The gist of the method:
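Human umbilical vein endothelial cells co-cultured with PBMC (LPS system) were dosed for 24 h. Total protein was stained with 0.1% sulforhodamine B after 10% TCA fixation, read at 560 nm, and fitted bidirectionally against DMSO baseline.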

Read-out in assay [18]: Interleukin-1 alpha (IL1a), IL1A (gene 3552)
As to the kind of experiment: BSK_LPS_IL1a: BioMAP Diversity Plus: LPS Assay for Interleukin-1 alpha (IL1a) Biomarker Activity (AID 2283080). The conditions noted are these: primary human HUVEC with PBMC; actives raise or lower the signal. In outline:
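Human umbilical vein endothelial cells co-cultured with peripheral blood mononuclear cells were LPS-stimulated and exposed to test chemicals for 24 h. IL-1 alpha was quantified by ELISA, with bidirectional curve fitting against DMSO as the negative control and baseline.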

Read-out in assay [19]: Vascular cell adhesion molecule 1 (VCAM1), VCAM1 (gene 7412)
As to the kind of experiment: BSK_hDFCGF_VCAM1: BioMAP Diversity Plus: hDFCGF Assay for Vascular cell adhesion molecule 1 (VCAM1) Biomarker Activity (AID 2283065). As to conditions: primary human foreskin fibroblasts; actives raise or lower the signal. In outline:
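Primary human foreskin fibroblasts (hDFCGF system) were dosed with chemical and VCAM-1 was measured by ELISA 24 h later. Bidirectional curve fitting used DMSO as negative control and activity baseline.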

E-selectin (Homo sapiens), sequence (P16581 whole entry, looked up): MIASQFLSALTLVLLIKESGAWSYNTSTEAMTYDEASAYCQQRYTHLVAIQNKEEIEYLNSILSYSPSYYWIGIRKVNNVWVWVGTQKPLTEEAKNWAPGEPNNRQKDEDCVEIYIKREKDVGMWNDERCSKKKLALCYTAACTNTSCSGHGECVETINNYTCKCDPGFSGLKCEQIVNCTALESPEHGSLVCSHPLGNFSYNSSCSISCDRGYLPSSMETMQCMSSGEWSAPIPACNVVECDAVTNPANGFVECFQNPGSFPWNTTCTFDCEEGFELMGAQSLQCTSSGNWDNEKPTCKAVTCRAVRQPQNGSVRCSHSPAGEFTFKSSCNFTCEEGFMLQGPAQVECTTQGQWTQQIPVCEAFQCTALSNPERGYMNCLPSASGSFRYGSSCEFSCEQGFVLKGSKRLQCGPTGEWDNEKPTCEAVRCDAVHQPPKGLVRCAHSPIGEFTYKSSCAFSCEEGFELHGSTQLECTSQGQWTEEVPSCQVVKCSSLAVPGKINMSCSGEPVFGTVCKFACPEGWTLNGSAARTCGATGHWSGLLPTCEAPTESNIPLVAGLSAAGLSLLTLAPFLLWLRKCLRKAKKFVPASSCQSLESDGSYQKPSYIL

Regarding `N#Cc1ccc(N(CC(N)=O)CC(F)(F)F)cc1C(F)(F)F`, the outcome in [1], in assay [2], in assay [3], in assay [4], in [5] and in assay [6] was inactive. The outcome in assay [7], in assay [8], in [9], in [10], in assay [11] and in assay [12] was inactive. Besides, the outcome in [13] was “inactive”; in assay [14] it was “inactive”; in the assay with CD40, CD40 (gene 958), “inactive”; in assay [15], “inactive”; in [16], “inactive”; in [17] it was “inactive”. In addition, the result in assay [18] was inactive.

As for `C1CC2OC2CC1C1CO1` (centres undefined), the outcome in [1], in [2], in [3], in assay [4], in [5] and in assay [6] was inactive. For the same compound, the outcome in [7], in assay [8], in assay [9], in [10], in assay [11] and in assay [12] was inactive. For the same compound, the outcome was “inactive” in assay [13]; “inactive” in assay [14]; “inactive” in the assay with CD40, CD40 (gene 958); “inactive” in assay [15]; “inactive” in [16]; “inactive” in assay [17]. The result in [18] was inactive.

In the case of `COS(=O)(=O)OC`, the result in [1], in assay [2], in assay [3], in assay [4], in assay [19] and in assay [5] was inactive. The result in [6], in assay [7], in assay [8], in assay [9], in assay [10] and in [11] was inactive. Moreover, the outcome is “inactive” in assay [13]; “inactive” in [14]; “inactive” with CD40, CD40 (gene 958); “inactive” in assay [15]; “inactive” in [16]; “inactive” in assay [17]. In addition, the outcome in assay [18] was inactive.

Take `C=CC(=O)NCNC(=O)C=C`: the outcome in assay [1], in assay [2], in assay [3], in assay [4], in assay [19] and in [5] was inactive. Besides, the result in assay [6], in assay [7], in [8], in assay [9], in assay [10] and in assay [11] was inactive. The outcome is “inactive” in [12]; “inactive” in assay [13]; “inactive” in assay [14]; “inactive” with CD40, CD40 (gene 958); “inactive” in assay [15]; “inactive” in [16]. The result in assay [17] and in [18] was inactive.

As to `CCCCCCCCCC[N+](C)(C)CCCCCCCCCC`, the AC50 (commonly the concentration giving half of the maximal activity seen) in assay [1] is 1.81 µM (active); in assay [2], 2 µM (active); in assay [3], 2.95 µM (active); in assay [4], 1.97 µM (active); in assay [5] it was 1.58 µM (active); in [6], 10.7 µM (active). For the same compound, the AC50 in assay [7] is 6.12 µM (active); in [8], 5.41 µM (active); in [9] it was 6.82 µM (active); in assay [10], 4.71 µM (active); in assay [11], 3.03 µM (active); in assay [13] it was 4.56 µM (active). The AC50 was 5.24 µM (active) in assay [14]; 4.27 µM (active) with CD40, CD40 (gene 958); 4.41 µM (active) in assay [15]; 5.86 µM (active) in assay [16]; 5.32 µM (active) in assay [17]; 3.75 µM (active) in assay [18].

For the compound `ClC1=C(Cl)[C@]2(Cl)[C@@H]3[C@@H](Cl)[C@H]4O[C@H]4[C@@H]3C1(Cl)C2(Cl)Cl`, the AC50 in assay [1] is 5.55 µM (active); in [17], 6.81 µM (active). In addition, the outcome in [2], in assay [3], in assay [4], in assay [5], in assay [6] and in assay [7] was inactive. Besides, the result in assay [8], in assay [9], in [10], in assay [11], in assay [12] and in assay [13] was inactive. The outcome in assay [14] is “inactive”; in the assay with CD40, CD40 (gene 958) it was “inactive”; in [15], “inactive”; in assay [16] it was “inactive”; in [18], “inactive”.
